According to PubChem BioAssay AID1159580 (chemical genetic matrix, 2015):
About 2,000 (36%) of roughly 5,500 compounds were called active. Not shown: some 18% with an inconclusive outcome. No stated cut-off is given here; in the data, active means normalized growth mostly below about 0.91 (no sharp cut-off); inconclusive means no clear call, values can overlap the other calls; inactive means mostly above about 0.92. The list shows a part of the results.

Assay: chemical genetic growth profiling, strain panel (AID 1159580);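 further: tested at 20 µM; growth read once vehicle control cultures reached saturation at 30 °C; 1 = growth at the plate median or of vehicle wells; lower values mean less growth of the strain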
Conditions: growth OD

Measured: normalized growth

C[C@@H]([C@H](O)c1ccccc1)N(C)C
inactive: S. cerevisiae deletion strains, locus YAL013W, strain DEP1, active compounds read low 1.01 | S. cerevisiae deletion strains, locus YAL021C, strain ccr4, active compounds read low 1.01 | S. cerevisiae deletion strains, locus YAL026C, strain drs2, active compounds read low 1.01 | S. cerevisiae deletion strains, locus YAL030W, strain snc1, active compounds read low 1.02 | S. cerevisiae deletion strains, locus YBL061C, strain skt5, active compounds read low 1.01 | S. cerevisiae deletion strains, locus YBR009C, strain hhf1, active compounds read low 1.01 | S. cerevisiae deletion strains, locus YBR021W, strain FUR4, active compounds read low 0.983 | S. cerevisiae deletion strains, locus YBR023C, strain chs3, active compounds read low 1.01 | S. cerevisiae deletion strains, locus YBR171W, strain sec66, active compounds read low 1.03 | S. cerevisiae deletion strains, locus YBR229C, strain ROT2, active compounds read low 1 | S. cerevisiae deletion strains, locus YBR231C, strain swc5, active compounds read low 1.01 | S. cerevisiae deletion strains, locus YBR279W, strain paf1, active compounds read low 1.02 | S. cerevisiae deletion strains, locus YCL011C, strain gbp2, active compounds read low 1.01 | S. cerevisiae deletion strains, locus YCL016C, strain dcc1, active compounds read low 1.01 | S. cerevisiae deletion strains, locus YCL029C, strain bik1, active compounds read low 1 | S. cerevisiae deletion strains, locus YCL061C, strain MRC1, active compounds read low 1.01 | S. cerevisiae deletion strains, locus YCL069W, strain vba3, active compounds read low 1.01 | S. cerevisiae deletion strains, locus YCR088W, strain abp1, active compounds read low 1.01 | S. cerevisiae deletion strains, locus YDL005C, strain med2, active compounds read low 1.02 | S. cerevisiae deletion strains, locus YDL035C, strain GPR1, active compounds read low 1.02 | S. cerevisiae deletion strains, locus YDL040C, strain nat1, active compounds read low 1.02 | S. cerevisiae deletion strains, locus YDL074C, strain BRE1, active compounds read low 0.999 | S. cerevisiae deletion strains, locus YDL101C, strain DUN1, active compounds read low 1 | S. cerevisiae deletion strains, locus YDL134C, strain PPH21, active compounds read low 1 | S. cerevisiae deletion strains, locus YDL185W, strain tfp1, active compounds read low 1.01 | S. cerevisiae deletion strains, locus YDL192W, strain arf1, active compounds read low 1.02 | S. cerevisiae deletion strains, locus YDR001C, strain nth1, active compounds read low 1.01 | S. cerevisiae deletion strains, locus YDR069C, strain doa4, active compounds read low 1.03 | S. cerevisiae deletion strains, locus YDR101C, strain arx1, active compounds read low 0.981 | S. cerevisiae deletion strains, locus YDR137W, strain rgp1, active compounds read low 0.984 | S. cerevisiae deletion strains, locus YDR150W, strain NUM1, active compounds read low 1.01 | S. cerevisiae deletion strains, locus YDR159W, strain sac3, active compounds read low 1.03 | S. cerevisiae deletion strains, locus YDR162C, strain NBP2, active compounds read low 1.02 | S. cerevisiae deletion strains, locus YDR195W, strain ref2 1.01 | S. cerevisiae deletion strains, locus YDR297W, strain sur2, active compounds read low 1.01 | S. cerevisiae deletion strains, locus YDR318W, strain mcm21, active compounds read low 1.01 | S. cerevisiae deletion strains, locus YDR334W, strain swr1, active compounds read low 1.02 | S. cerevisiae deletion strains, locus YDR335W, strain msn5, active compounds read low 1.03 | S. cerevisiae deletion strains, locus YDR388W, active compounds read low 1.01 | S. cerevisiae deletion strains, locus YDR392W, strain spt3, active compounds read low 1.03 | S. cerevisiae deletion strains, locus YDR502C, strain sam2, active compounds read low 1.01 | S. cerevisiae deletion strains, locus YEL003W, strain gim4, active compounds read low 1.02 | S. cerevisiae deletion strains, locus YEL037C, strain rad23, active compounds read low 1.01 | S. cerevisiae deletion strains, locus YEL061C, strain CIN8 (second series), active compounds read low 1.01 | S. cerevisiae deletion strains, locus YEL061C, strain CIN8, active compounds read low 1.01 | S. cerevisiae deletion strains, locus YER015W, strain faa2, active compounds read low 1.01 | S. cerevisiae deletion strains, locus YER016W, strain bim1, active compounds read low 1.02 | S. cerevisiae deletion strains, locus YER110C, active compounds read low 1.01 | S. cerevisiae deletion strains, locus YER111C, strain swi4, active compounds read low 1.01 | S. cerevisiae deletion strains, locus YER155C, strain BEM2 (second series), active compounds read low 1.03 | S. cerevisiae deletion strains, locus YER155C, strain BEM2, active compounds read low 1 | S. cerevisiae deletion strains, locus YER167W, strain BCK2, active compounds read low 1.01 | S. cerevisiae deletion strains, locus YFR010W, strain ubp6, active compounds read low 1.02 | S. cerevisiae deletion strains, locus YGL078C, strain dbp3, active compounds read low 1.01 | S. cerevisiae deletion strains, locus YGL086W, strain mad1, active compounds read low 0.997 | S. cerevisiae deletion strains, locus YGL167C, strain pmr1, active compounds read low 0.956 | S. cerevisiae deletion strains, locus YGL173C, strain kem1, active compounds read low 1.01 | S. cerevisiae deletion strains, locus YGL227W, strain vid30, active compounds read low 1.01 | S. cerevisiae deletion strains, locus YGL240W, strain doc1, active compounds read low 1.01 | S. cerevisiae deletion strains, locus YGL248W, strain PDE1, active compounds read low 1 | S. cerevisiae deletion strains, locus YGL253W, strain hxk2, active compounds read low 1.02 | S. cerevisiae deletion strains, locus YGR078C, strain PAC10, active compounds read low 1.02 | S. cerevisiae deletion strains, locus YGR135W, strain pre9, active compounds read low 1.03 | S. cerevisiae deletion strains, locus YGR252W, strain gcn5, active compounds read low 1.02 | S. cerevisiae deletion strains, locus YHR013C, strain ard1, active compounds read low 1.05 | S. cerevisiae deletion strains, locus YHR027C, strain rpn1, active compounds read low 1.01 | S. cerevisiae deletion strains, locus YHR030C, strain SLT2, active compounds read low 1.02 | S. cerevisiae deletion strains, locus YHR079C, strain IRE1 (second series), active compounds read low 1.01 | S. cerevisiae deletion strains, locus YHR094C, strain hxt1, active compounds read low 1.01 | S. cerevisiae deletion strains, locus YHR129C, strain ARP1, active compounds read low 1.01 | S. cerevisiae deletion strains, locus YHR142W, strain chs7, active compounds read low 1.01 | S. cerevisiae deletion strains, locus YHR200W, strain rpn10, active compounds read low 1 | S. cerevisiae deletion strains, locus YIL066C, strain RNR3, active compounds read low 1 | S. cerevisiae deletion strains, locus YIL073C, strain SPO22, active compounds read low 1.05 | S. cerevisiae deletion strains, locus YIL125W, strain kgd1, active compounds read low 1 | S. cerevisiae deletion strains, locus YIR030C, strain dcg1, active compounds read low 1.01 | S. cerevisiae deletion strains, locus YJL092W, strain hpr5, active compounds read low 1.01 | S. cerevisiae deletion strains, locus YJL095W, strain BCK1 (second series), active compounds read low 1.02 | S. cerevisiae deletion strains, locus YJL095W, strain BCK1, active compounds read low 0.996 | S. cerevisiae deletion strains, locus YJL115W, strain asf1, active compounds read low 1.02 | S. cerevisiae deletion strains, locus YJL129C, strain trk1, active compounds read low 1.03 | S. cerevisiae deletion strains, locus YJL134W, strain LCB3, active compounds read low 1.01 | S. cerevisiae deletion strains, locus YJL154C, strain vps35, active compounds read low 1.02 | S. cerevisiae deletion strains, locus YJL164C, strain tpk1, active compounds read low 1.02 | S. cerevisiae deletion strains, locus YJL166W, strain qcr8, active compounds read low 1.02 | S. cerevisiae deletion strains, locus YJL168C, strain set2, active compounds read low 1 | S. cerevisiae deletion strains, locus YJL187C, strain SWE1 (second series), active compounds read low 0.993 | S. cerevisiae deletion strains, locus YJL187C, strain SWE1, active compounds read low 1.02 | S. cerevisiae deletion strains, locus YJR043C, strain POL32, active compounds read low 1.01 | S. cerevisiae deletion strains, locus YJR075W, strain HOC1, active compounds read low 1 | S. cerevisiae deletion strains, locus YKL009W, strain mrt4, active compounds read low 1.02 | S. cerevisiae deletion strains, locus YKL068W, active compounds read low 1 | S. cerevisiae deletion strains, locus YKL085W, strain MDH1 (second series), active compounds read low 1.02 | S. cerevisiae deletion strains, locus YKL085W, strain MDH1, active compounds read low 1.02 | S. cerevisiae deletion strains, locus YKL160W, strain elf1, active compounds read low 1.01 | S. cerevisiae deletion strains, locus YKL190W, strain CNB1, active compounds read low 1.02 | S. cerevisiae deletion strains, locus YKR001C, strain vps1, active compounds read low 1 | S. cerevisiae deletion strains, locus YKR026C, strain gcn3, active compounds read low 1.01 | S. cerevisiae deletion strains, locus YKR091W, strain srl3, active compounds read low 1.01 | S. cerevisiae deletion strains, locus YLL001W, strain dnm1, active compounds read low 1.01 | S. cerevisiae deletion strains, locus YLL026W, active compounds read low 1.01 | S. cerevisiae deletion strains, locus YLL041C, strain sdh2, active compounds read low 1.02 | S. cerevisiae deletion strains, locus YLR027C, strain aat2, active compounds read low 1.01 | S. cerevisiae deletion strains, locus YLR039C, strain RIC1, active compounds read low 1.03 | S. cerevisiae deletion strains, locus YLR058C, strain SHM2, active compounds read low 1.01 | S. cerevisiae deletion strains, locus YLR102C, strain apc9, active compounds read low 1 | S. cerevisiae deletion strains, locus YLR221C, strain rsa3, active compounds read low 1.01 | S. cerevisiae deletion strains, locus YLR258W, strain gsy2, active compounds read low 1.01 | S. cerevisiae deletion strains, locus YLR262C, strain YPT6 (second series), active compounds read low 1 | S. cerevisiae deletion strains, locus YLR262C, strain YPT6, active compounds read low 1 | S. cerevisiae deletion strains, locus YLR268W, strain sec22, active compounds read low 1.01 | S. cerevisiae deletion strains, locus YLR320W, strain mms22, active compounds read low 1.02 | S. cerevisiae deletion strains, locus YLR330W, strain CHS5, active compounds read low 1.01 | S. cerevisiae deletion strains, locus YLR342W, strain FKS1 (second series), active compounds read low 1.03 | S. cerevisiae deletion strains, locus YLR342W, strain FKS1, active compounds read low 1.02 | S. cerevisiae deletion strains, locus YLR357W, strain rsc2, active compounds read low 1.04 | S. cerevisiae deletion strains, locus YLR370C, strain arc18, active compounds read low 1.01 | S. cerevisiae deletion strains, locus YLR371W, strain rom2, active compounds read low 1 | S. cerevisiae deletion strains, locus YLR384C, strain iki3, active compounds read low 1.02 | S. cerevisiae deletion strains, locus YLR418C, strain cdc73, active compounds read low 1.04 | S. cerevisiae deletion strains, locus YML016C, strain PPZ1, active compounds read low 1.01 | S. cerevisiae deletion strains, locus YML032C, strain rad52, active compounds read low 1 | S. cerevisiae deletion strains, locus YML120C, strain ndi1, active compounds read low 1.02 | S. cerevisiae deletion strains, locus YML124C, strain tub3, active compounds read low 1.01 | S. cerevisiae deletion strains, locus YMR058W, strain fet3, active compounds read low 1.02 | S. cerevisiae deletion strains, locus YMR078C, strain ctf18, active compounds read low 1.01 | S. cerevisiae deletion strains, locus YMR125W, strain sto1, active compounds read low 1.02 | S. cerevisiae deletion strains, locus YMR129W, active compounds read low 1.02 | S. cerevisiae deletion strains, locus YMR205C, strain PFK2, active compounds read low 1.02 | S. cerevisiae deletion strains, locus YMR223W, strain ubp8, active compounds read low 1.04 | S. cerevisiae deletion strains, locus YMR231W, strain pep5, active compounds read low 1.01 | S. cerevisiae deletion strains, locus YMR307W, strain GAS1, active compounds read low 1.02 | S. cerevisiae deletion strains, locus YNL067W, strain RPL9B, active compounds read low 0.999 | S. cerevisiae deletion strains, locus YNL071W, strain lat1, active compounds read low 1.01 | S. cerevisiae deletion strains, locus YNL153C, strain GIM3, active compounds read low 0.985 | S. cerevisiae deletion strains, locus YNL209W, strain ssb2, active compounds read low 1.02 | S. cerevisiae deletion strains, locus YNL233W, strain BNI4, active compounds read low 0.982 | S. cerevisiae deletion strains, locus YNL248C, strain rpa49, active compounds read low 1 | S. cerevisiae deletion strains, locus YNL250W, strain rad50, active compounds read low 1.05 | S. cerevisiae deletion strains, locus YNL271C, strain bni1, active compounds read low 1.01 | S. cerevisiae deletion strains, locus YNL298W, strain CLA4, active compounds read low 1.02 | S. cerevisiae deletion strains, locus YNL307C, strain MCK1, active compounds read low 1.01 | S. cerevisiae deletion strains, locus YNL322C, strain KRE1 (second series), active compounds read low 1 | S. cerevisiae deletion strains, locus YNR049C, strain mso1, active compounds read low 1.01 | S. cerevisiae deletion strains, locus YNR052C, strain pop2, active compounds read low 1 | S. cerevisiae deletion strains, locus YOL006C, strain TOP1, active compounds read low 1 | S. cerevisiae deletion strains, locus YOL012C, strain htz1 0.634 | S. cerevisiae deletion strains, locus YOL147C, strain pex11, active compounds read low 1.01 | S. cerevisiae deletion strains, locus YOR001W, strain rrp6, active compounds read low 1.01 | S. cerevisiae deletion strains, locus YOR061W, strain CKA2, active compounds read low 1.01 | S. cerevisiae deletion strains, locus YOR069W, strain VPS5, active compounds read low 1 | S. cerevisiae deletion strains, locus YOR070C, strain gyp1, active compounds read low 1.02 | S. cerevisiae deletion strains, locus YOR080W, strain dia2, active compounds read low 1.03 | S. cerevisiae deletion strains, locus YOR083W, strain WHI5, active compounds read low 1.02 | S. cerevisiae deletion strains, locus YOR106W, strain vam3, active compounds read low 1.01 | S. cerevisiae deletion strains, locus YOR136W, strain idh2, active compounds read low 1 | S. cerevisiae deletion strains, locus YOR144C, strain elg1, active compounds read low 1.01 | S. cerevisiae deletion strains, locus YOR184W, strain ser1, active compounds read low 1.01 | S. cerevisiae deletion strains, locus YOR265W, strain rbl2, active compounds read low 1.02 | S. cerevisiae deletion strains, locus YOR270C, strain vph1, active compounds read low 1.03 | S. cerevisiae deletion strains, locus YOR290C, strain snf2, active compounds read low 1.01 | S. cerevisiae deletion strains, locus YOR316C, strain cot1, active compounds read low 1.01 | S. cerevisiae deletion strains, locus YPL051W, strain arl3, active compounds read low 1.01 | S. cerevisiae deletion strains, locus YPL078C, strain atp4, active compounds read low 1.02 | S. cerevisiae deletion strains, locus YPL106C, strain sse1, active compounds read low 1.03 | S. cerevisiae deletion strains, locus YPL240C, strain hsp82, active compounds read low 1.02 | S. cerevisiae deletion strains, locus YPR119W, strain clb2, active compounds read low 1.01 | S. cerevisiae deletion strains, locus YPR141C, strain kar3, active compounds read low 1 | S. cerevisiae deletion strains, locus YPR163C, strain tif3, active compounds read low 1.01 | S. cerevisiae deletion strains, locus YPR167C, strain met16, active compounds read low 1 | S. cerevisiae deletion strains, strain wtn01, active compounds read low 1.01 | S. cerevisiae strains, strain wild type, active compounds read low 1.01
